Results on 18 compounds are retold here after PubChem BioAssay (NCATS).

Unmarked numbers belong to inactive results. Records with an inconclusive call do not appear. Activity calls are given as the source filed them. Unless noted, the call rests on the fitted dose curve; in most records, active means well fitted curve in either direction with a large enough effect (not every such curve was filed as active); inconclusive means small, poorly fitted or top-dose-only effect, or another doubt; inactive means flat fitted curve, though single readings scatter.

Test [1] deals with Lysosomal acid glucosylceramidase (Homo sapiens) (UniProt P04062). In words: Glucocerebrosidase-p2 (AID 348; in the data active means potency below about 10 µM; further: potency means the concentration at half of the fitted maximal effect). To be noted: purified GBA, blue fluorogenic substrate, 40 min. Put shortly:
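Compounds titrated from 0.6 nM upwards against 0.2 nM enzyme in pH 5.9 citric acid/KH2PO4, taurocholate, tween-20; blue fluorogenic substrate 80 uM, 40 min room temperature, stopped and read Ex 365/Em 440 for AC50.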

Test [2] in a line: AP1 Signaling Pathway (AID 357).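 Further: ME-180 reporter cells stimulated with EGF at its EC50 level; on the % scale 0 is the no-effect control and ±100 the full control effect.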 The following applies: ME-180 AP-1-bla reporter, EGF-induced, beta-lactamase ratio, 5 h; at 7.69 µM (top of the series) unless noted. Put shortly: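 A ratiometric CCF4 readout (405 nm excitation; 460 and 530 nm emission) quantified AP-1-driven beta-lactamase in ME-180 cells after 5 h with compound and EC50 EGF; AC50 values were derived for activators and inhibitors.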

Test [3] has as its target Cytochrome P450 1A2 (Homo sapiens) (UniProt P05177). In words: p450-cyp1a2 (AID 410; calls by dose curve; further: potency means the concentration at half of the fitted maximal effect). The following applies: recombinant CYP1A2, luciferin-ME demethylation, luminescence; series mostly up to 11.4 µM. Put shortly: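 Luminescent readout of luciferin formed from Luciferin-ME by human CYP1A2; data normalized against complete inhibition by 57 uM furafylline. Enzyme 20nM, substrate 100uM at Km, 100mM KPO4 buffer, 60 min reaction at room temperature.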

Test [4] can be described thus: NFAT Signaling Pathway (AID 444).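 Further: carbachol stimulus at about its EC50 of 1 µM final; on the % scale 0 is the no-effect control and ±100 the full control effect.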 The following applies: Jurkat NFAT-bla M1, carbachol, beta-lactamase ratio, 5 h; at 7.69 µM (top of the series) unless noted. In a few lines:
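Jurkat cells carrying an NFAT-driven β-lactamase reporter and co-transfected muscarinic M1 receptor were treated with compound plus carbachol (1 uM final, an EC50 level) for 5 h at 37 °C. CCF4 loading followed for 1 h at RT; 460/530 nm ratio gave %activity.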

The nature of test [5]: Stat Signaling Pathway (AID 446).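 Further: ME-180 cervical cancer cells given 40 pM IL-6 alongside compound; SIE-controlled beta-lactamase reporter measured as 460/530 nm FRET emission ratio; on the % scale 0 is the no-effect control and ±100 the full control effect.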 To be noted: ME-180 SIE beta-lactamase reporter, IL-6 stimulated, 5 h; at 7.69 µM (top of the series) unless noted. Put shortly: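 ME-180 cells carrying a SIE-driven beta-lactamase reporter are stimulated with 40 pM IL-6 for 5 h at 37C in the presence of compound. The 460/530 nm FRET substrate ratio is read after 2.5 h at RT. Data are normalised to 300 pM IL-6 and to 125 nM JAK inhibitor controls.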

The target of test [6] is Glucocorticoid receptor (Homo sapiens) (UniProt P04150). In words: GR-GFP Redistribution (AID 450;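 active means compounds whose dose series gives a full or clear partial fitted curve of increased nuclear translocation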; further: potency means the concentration at half of the fitted maximal effect). The following applies: U2OS GR-GFP nuclear translocation, laser cytometry, 2 h.
The target is the same in test [7]. In words: GR-EFC Redistribution (AID 451; calls by dose curve; further: potency means the concentration at half of the fitted maximal effect). The following applies: CHO-K1 GR-EFC translocation, beta-gal luminescence, 2 h. In a few lines:
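CHO-K1 cells stably expressing nuclear-localized β-gal enzyme acceptor and GR fused C-terminally to the enzyme donor fragment; ligand-driven nuclear translocation restores β-gal by complementation. Compounds titrated up to 46 uM final, 2 h at 37 °C; luminescence read.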

Test [8] has as its target Mitogen-activated protein kinase 10 (Mus musculus) (UniProt Q61831). Briefly: JNK3 AlphaScreen Assay (AID 530).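 Further: kinase came from lysate of stimulated human HepG2 cells; signal reports phosphorylation of biotinylated GST-cJun 1-79 at Ser73 with 10 µM ATP; on the % scale 0 is the no-effect control and ±100 the full control effect.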 The following applies: JNK3 lysate, c-Jun phosphorylation; series mostly up to 57.1 µM. Put shortly: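 Inhibitors reduce antibody binding to phosphorylated biotin-cJun, lowering AlphaScreen luminescence. Lysates from HepG2 cells pre-activated by IL-1beta plus TNF-alpha supplied JNK3; compounds were titrated.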
On the technique in general: In Alpha technology, singlet oxygen from a donor bead excites a nearby acceptor bead.

Test [9] addresses 3',5'-cyclic-AMP phosphodiesterase 4B (Homo sapiens) (UniProt Q07343). Briefly: qHTS Assay for Inhibitors of PDE-IV (AID 607; active means well fitted activation curve with a large enough effect in the main read-out, with a control signal flat, not every such curve was filed as active; further: % of control where 0% means no effect). To be noted: HEK293 ACTOne CNG channel cells, membrane potential fluorescence; series mostly up to 22.9 µM. In a few lines: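 HEK293 ACTOne cells with CNG channel (1000/well), endogenous PDE4; membrane potential dye, compounds up to 22.9 uM final. Fluorescence Ex 535/Em 590; RO 20-1724 (100 uM final) as reference.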
(In general: In qHTS, concentration-response curves come from the screen itself.)

Test [10] concerns HIV-1 nucleocapsid protein NCp7 (binding to TG oligonucleotide). Briefly: HIV Nucleocapsid (AID 346; call rule not given here;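 further: potency means the concentration at half of the fitted maximal effect; potency is for inhibitors that block NC binding and lower polarization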). To be noted: HIV-1 NC / fluorescein-TGTGTGTG probe, fluorescence polarization. In a few lines:
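10 nM TG4xF probe with 100 nM nucleocapsid protein in high-salt Hepes pH 7.5 (250mM NaCl) containing 1uM ZnCl2 and reducing agents. Compound inhibition of binding was read as fluorescein polarization after 1 hr at room temperature.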

For test [11], the target named is Cytochrome P450 2D6 (Homo sapiens) (UniProt P10635). In words: qHTS Assay for Inhibitors and Substrates of Cytochrome P450 2D6 (AID 891; active means well fitted inhibition curve with a large enough effect; further: potency means the concentration at half of the fitted maximal effect; nearly all actives have a fitted effect of over 60% in size). The following applies: recombinant CYP2D6, luciferin-ME EGE luminescence; series mostly up to 11.4 µM. Put shortly:
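Human CYP2D6 (5 nM) with 30 uM Luciferin-ME EGE (at Km) in 100 mM KPO4, compound preincubated 10 min, then NADPH regeneration system for 60 min at room temperature. Luciferin read by luminescence; normalized to 1.43 uM quinidine.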

Chain of 3',5'-cyclic-AMP phosphodiesterase 4B (Homo sapiens) (Q07343 whole entry, looked up): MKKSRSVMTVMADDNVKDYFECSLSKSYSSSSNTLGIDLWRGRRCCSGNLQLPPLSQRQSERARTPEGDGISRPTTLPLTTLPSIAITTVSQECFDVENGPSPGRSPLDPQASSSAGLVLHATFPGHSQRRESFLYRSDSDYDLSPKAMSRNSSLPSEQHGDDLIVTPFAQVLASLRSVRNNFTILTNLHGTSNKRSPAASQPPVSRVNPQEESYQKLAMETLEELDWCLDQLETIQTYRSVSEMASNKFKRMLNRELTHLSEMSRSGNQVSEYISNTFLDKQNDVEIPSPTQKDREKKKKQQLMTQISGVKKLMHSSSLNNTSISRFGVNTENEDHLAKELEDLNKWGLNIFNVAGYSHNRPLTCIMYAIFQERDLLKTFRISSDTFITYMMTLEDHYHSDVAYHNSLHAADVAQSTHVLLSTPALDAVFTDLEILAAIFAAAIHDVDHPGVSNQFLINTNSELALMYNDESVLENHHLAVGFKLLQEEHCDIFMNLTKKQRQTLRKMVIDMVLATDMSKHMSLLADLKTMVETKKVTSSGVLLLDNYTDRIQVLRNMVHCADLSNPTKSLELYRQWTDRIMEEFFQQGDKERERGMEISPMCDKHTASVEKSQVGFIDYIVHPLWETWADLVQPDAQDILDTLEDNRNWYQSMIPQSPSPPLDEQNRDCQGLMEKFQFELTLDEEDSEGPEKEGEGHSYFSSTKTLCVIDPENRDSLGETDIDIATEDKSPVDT
Chain of Cytochrome P450 1A2 (Homo sapiens) (P05177 whole entry, looked up): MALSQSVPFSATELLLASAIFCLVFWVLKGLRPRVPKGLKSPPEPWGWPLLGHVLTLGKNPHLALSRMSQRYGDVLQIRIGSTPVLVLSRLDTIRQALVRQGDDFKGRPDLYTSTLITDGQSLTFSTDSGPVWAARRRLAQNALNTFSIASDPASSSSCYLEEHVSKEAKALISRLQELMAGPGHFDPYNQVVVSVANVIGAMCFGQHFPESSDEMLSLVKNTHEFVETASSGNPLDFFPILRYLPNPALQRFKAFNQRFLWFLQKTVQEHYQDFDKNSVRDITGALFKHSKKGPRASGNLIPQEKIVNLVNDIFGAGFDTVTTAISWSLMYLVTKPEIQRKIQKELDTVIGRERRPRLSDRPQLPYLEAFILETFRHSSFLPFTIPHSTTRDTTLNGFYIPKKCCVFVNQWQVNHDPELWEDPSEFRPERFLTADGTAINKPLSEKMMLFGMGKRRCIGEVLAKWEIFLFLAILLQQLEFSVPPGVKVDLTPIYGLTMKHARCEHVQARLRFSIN
Chain of Glucocorticoid receptor (Homo sapiens) (P04150 whole entry, looked up): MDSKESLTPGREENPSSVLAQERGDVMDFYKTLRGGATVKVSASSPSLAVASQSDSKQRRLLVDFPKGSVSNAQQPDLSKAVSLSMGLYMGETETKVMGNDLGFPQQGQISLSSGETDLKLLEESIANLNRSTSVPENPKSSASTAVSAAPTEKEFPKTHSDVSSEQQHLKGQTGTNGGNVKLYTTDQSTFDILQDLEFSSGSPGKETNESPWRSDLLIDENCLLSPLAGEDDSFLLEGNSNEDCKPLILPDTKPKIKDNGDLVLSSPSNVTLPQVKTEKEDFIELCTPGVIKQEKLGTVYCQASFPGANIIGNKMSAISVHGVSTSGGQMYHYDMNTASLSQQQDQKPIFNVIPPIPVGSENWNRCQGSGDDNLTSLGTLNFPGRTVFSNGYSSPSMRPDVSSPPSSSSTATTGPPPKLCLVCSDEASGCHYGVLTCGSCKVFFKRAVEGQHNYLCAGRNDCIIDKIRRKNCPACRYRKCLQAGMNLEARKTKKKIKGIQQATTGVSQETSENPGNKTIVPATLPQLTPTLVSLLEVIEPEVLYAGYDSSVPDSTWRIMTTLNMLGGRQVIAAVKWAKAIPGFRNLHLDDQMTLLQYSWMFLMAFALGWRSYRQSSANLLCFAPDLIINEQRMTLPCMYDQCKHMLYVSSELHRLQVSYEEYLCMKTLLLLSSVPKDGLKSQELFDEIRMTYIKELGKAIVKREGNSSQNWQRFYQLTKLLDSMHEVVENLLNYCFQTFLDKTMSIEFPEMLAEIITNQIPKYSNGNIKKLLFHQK
Chain of Lysosomal acid glucosylceramidase (Homo sapiens) (P04062 whole entry, looked up): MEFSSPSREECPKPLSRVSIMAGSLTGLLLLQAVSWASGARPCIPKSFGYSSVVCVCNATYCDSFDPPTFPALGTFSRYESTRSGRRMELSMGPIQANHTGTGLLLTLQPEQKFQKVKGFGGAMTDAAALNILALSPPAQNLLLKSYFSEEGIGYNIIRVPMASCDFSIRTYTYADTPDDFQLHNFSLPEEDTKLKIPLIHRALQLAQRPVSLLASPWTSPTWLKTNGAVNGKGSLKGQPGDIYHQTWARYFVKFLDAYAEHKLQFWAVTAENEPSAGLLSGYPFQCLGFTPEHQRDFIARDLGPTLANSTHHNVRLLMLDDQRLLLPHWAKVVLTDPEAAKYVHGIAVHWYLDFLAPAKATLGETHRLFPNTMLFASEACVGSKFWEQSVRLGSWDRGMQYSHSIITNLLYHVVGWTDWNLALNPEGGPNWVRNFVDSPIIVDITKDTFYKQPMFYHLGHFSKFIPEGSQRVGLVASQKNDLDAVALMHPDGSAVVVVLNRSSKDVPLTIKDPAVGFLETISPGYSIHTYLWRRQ
Chain of Cytochrome P450 2D6 (Homo sapiens) (P10635 whole entry, looked up): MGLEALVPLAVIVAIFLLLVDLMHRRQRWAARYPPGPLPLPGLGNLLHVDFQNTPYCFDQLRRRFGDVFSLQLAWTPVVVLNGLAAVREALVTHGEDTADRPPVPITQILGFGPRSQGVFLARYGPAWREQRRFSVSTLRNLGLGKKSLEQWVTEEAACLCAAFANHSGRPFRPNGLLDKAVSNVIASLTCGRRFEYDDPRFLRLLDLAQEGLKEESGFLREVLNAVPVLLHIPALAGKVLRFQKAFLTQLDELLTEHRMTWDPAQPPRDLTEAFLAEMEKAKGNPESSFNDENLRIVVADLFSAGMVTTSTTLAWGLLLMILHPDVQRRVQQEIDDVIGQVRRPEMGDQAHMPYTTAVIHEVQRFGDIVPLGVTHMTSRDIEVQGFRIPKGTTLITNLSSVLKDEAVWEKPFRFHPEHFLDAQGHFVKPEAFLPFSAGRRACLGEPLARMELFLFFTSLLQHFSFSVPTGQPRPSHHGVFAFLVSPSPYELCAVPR

On to `CCC1(CCSC(=N)N)C(=O)NC(=O)NC1=O`, for which the Potency in [1] is greater than 11.4 µM; in test [6], greater than 46 µM; in test [7], greater than 9.22 µM. Besides, the activity change, negative = inhibition in test [2] was 6.2%; in test [3] it was -10.9% [at 2.29 µM]; in test [4] it was 1.26%; in test [8], 3.03% [at 11.4 µM]. For the same compound, in test [5], the activity, negative = inhibition was -4.63%. For the same compound, in [9], the compound was called inactive.

Consider `O=c1c(-c2ccccc2)nc2cnc(Oc3cccc(Cl)c3)nc2n1C[C@H]1CCCO1`, for which, in test [10], the Potency was greater than 20 µM.

On to `COc1ccccc1-c1cc(NCc2cnc(C)cn2)ncn1`, for which, in test [10], the Potency was greater than 20 µM.

Regarding `O=C(c1cnccn1)N1CCC2(CC1)CN(c1ncccn1)C2`, in test [10], the Potency is greater than 20 µM.

Consider `COc1ccccc1CNc1nc(-c2ccc(N(C)C)cc2)nc2ccccc12`, for which the Potency in [10] was greater than 20 µM.

Turning to `O=C(O)C(C(=O)O)P(=S)(S)c1ccccc1` (stereo unspecified), the Potency in test [1] was greater than 11.4 µM; in test [6], greater than 46 µM; in test [7], greater than 9.22 µM. In addition, the activity change, negative = inhibition in test [2] was 3.83%; in [4], 11.1%; in test [8], 2.73% [at 11.4 µM]. Further, the Potency result in test [3] is “inactive”. Besides, the activity, negative = inhibition in [5] is 2.85%. For the same compound, the outcome in test [9] was inactive.

Regarding `O=P(O)(O)CCP(=O)(O)O`, the Potency in [1] was greater than 11.4 µM; in test [6], greater than 46 µM; in [7], greater than 9.22 µM. The activity change, negative = inhibition in [2] was -10.9%; in [4] it was 7.15%; in test [8], -1.32% [at 11.4 µM]. For the same compound, in test [3], the Potency entry was “inactive”. In addition, the activity, negative = inhibition in test [5] was 11.8%. In [9], the result was inactive.

On to `Oc1ccc([C@H](O)[C@@H]2CCCCN2)cc1O`, for which the figures for the Potency in [1], in test [6] and in test [7] were greater than 11.4 µM, greater than 46 µM and greater than 9.22 µM, respectively. For the same compound, the activity change, negative = inhibition in [2] was -22.3%; in test [4], 5.42%; in [8], 1.46% [at 11.4 µM]. Further, the Potency entry in test [3] is “inactive”. The activity, negative = inhibition in [5] is 8.8%. Besides, the call in [9] was inactive.

With `O=C(O)[C@H]1[O][Sb][O][C@@H](C(=O)O)C1O` (stereo partly specified), the figures for the Potency in test [1], in [6] and in test [7] were greater than 11.4 µM, greater than 46 µM and greater than 9.22 µM, respectively. Moreover, the activity change, negative = inhibition in [2] is 1.25%; in [3], -15% [at 2.29 µM]; in [4] it was 8.28%; in [8] it was -2.33% [at 11.4 µM]. Moreover, the activity, negative = inhibition in [5] is 6.32%. Also, in test [9], the compound was classed as inactive.

Regarding `COc1ccc(C(=O)N2CCC3(CC2)CCN(c2ccncc2)CC3)cc1`, in test [10], the Potency is greater than 20 µM.

Consider `CC(C)c1nccn1Cc1ccc(Cl)cc1Cl`, for which the Potency in test [1] was greater than 11.4 µM; in test [6] it was greater than 46 µM; in test [7], greater than 9.22 µM. Besides, the activity change, negative = inhibition was -14.8% in test [2], -21% in test [4] and -0.456% [at 11.4 µM] in [8]. Moreover, the Potency entry in test [3] is “inactive”. Besides, in test [5], the activity, negative = inhibition was 1.75%. In addition, the result in [9] was inactive.

Consider `Cc1noc(C)c1-c1cncnc1N1CCN(C)CC1`, for which, in test [10], the Potency is greater than 20 µM.

With `CN(CCC(=O)O)C1=Nc2ccc(Cl)cc2C(c2ccccc2)=[N+]([O-])C1`, the Potency in test [1] was greater than 11.4 µM; in test [3] it was 0.0631 µM (active); in test [6] it was greater than 46 µM; in test [7], greater than 9.22 µM. Also, the activity change, negative = inhibition is -5.9% in [2], 13.9% in [4] and 1.43% [at 11.4 µM] in [8]. The activity, negative = inhibition in test [5] is 1.77%. Moreover, in test [9], the call was inactive.

Turning to `Clc1ccccc1-c1nccc(NCCN2CCOCC2)n1`, the Potency in [10] was greater than 20 µM.

As for `c1nc(N2CCOCC2)c2cc(-c3ccoc3)ccc2n1`, the Potency in [10] was greater than 20 µM.

On to `COc1ccc(-c2nc3cnc(Oc4cccc(Cl)c4)nc3n(C3CC3)c2=O)cc1`, for which the Potency in [10] is greater than 20 µM.

Regarding `COc1ccccc1CN1CCCC2(CCN(C(=O)Oc3ccccc3)CC2)C1`, the Potency in [10] was greater than 20 µM; in test [7], greater than 46 µM; in test [11], 3.98 µM (active). Besides, in [2], the activity change, negative = inhibition is 3.33%. The Potency entry in [3] and in test [8] was “inactive” throughout. The activity, negative = inhibition in test [5] is 1.52%. In addition, the compound was called inactive in [9].

Regarding `CCNc1ncc2nc(-c3cccs3)c(=O)n(Cc3cccc(OC)c3)c2n1`, the Potency in test [10] is greater than 4 µM.
